The list is not random: actives were taken first. Their share in the collection is about 22%.
CYP2C9 inh: blocks human cytochrome P450 2C9. 20% of 96,000 active. CYP2C9 Supersomes, luciferin-H conversion, luminescence. inhibition, % at 5 µM. P11712. AID 777;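 active = blocking of liver enzyme CYP2C9 beyond about 50% at 5 µM, limit read from the data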
CYP2C9 activ: activators of human CYP2C9. recombinant CYP2C9, luciferin-H conversion, luminescence; stronger effect = higher value; factor 1 = untreated enzyme, 0 = blocked. activation factor at 5 µM. 1.4% of 96,000 active;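 active = activation factor of 2 or more for CYP2C9 at a 5 µM dose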;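 note: 0 = sulfaphenazole-blocked wells and 1 = vehicle-only wells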
Measles CPE: protection of cells from measles virus. protection (pct of control), % at 4 µM. 1.5% of 140,000 active. Measles virus-infected cells, CPE protection, absorbance; in the data active = protection mostly above about 24%, no sharp cut-off; inactive = mostly below about 26%
CYP2C19 act: cytochrome P450 2C19 (human) activation | P33261 | recombinant CYP2C19, luciferin-H EGE luminescence; stronger effect = higher value; 0 = fully inhibited enzyme, 1 = untreated enzyme | activation factor at 5 µM | 96,000 tested, under 10 active;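 active = activation factor of at least 2 at 5 µM in the primary screen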;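 note: 0 = wells with 2.5 mM tranylcypromine and 1 = vehicle-only wells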
Target sequence (P33261 whole entry, looked up): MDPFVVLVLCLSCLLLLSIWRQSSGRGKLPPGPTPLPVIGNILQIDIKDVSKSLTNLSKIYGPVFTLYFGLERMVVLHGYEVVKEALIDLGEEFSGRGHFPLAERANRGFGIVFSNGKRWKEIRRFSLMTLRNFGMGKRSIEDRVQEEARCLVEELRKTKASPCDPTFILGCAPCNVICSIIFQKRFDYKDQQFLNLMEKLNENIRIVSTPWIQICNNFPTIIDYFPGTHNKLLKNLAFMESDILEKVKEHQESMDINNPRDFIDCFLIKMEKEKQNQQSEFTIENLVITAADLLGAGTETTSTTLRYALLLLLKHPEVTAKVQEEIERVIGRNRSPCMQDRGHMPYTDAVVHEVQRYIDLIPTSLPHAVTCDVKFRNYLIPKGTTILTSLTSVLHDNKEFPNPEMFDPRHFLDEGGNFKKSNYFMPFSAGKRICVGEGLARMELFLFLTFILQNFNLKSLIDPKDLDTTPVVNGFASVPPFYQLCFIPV
CYP2C19 inh: inhibitors of human CYP2C19; 21% of 96,000 active; P33261; CYP2C19 Supersomes, luciferin-H EGE luminescence, 30 min; inhibition, % at 5 µM;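 active = CYP2C19 inhibition above a set limit at 5 µM in the primary screen, cut at about 50% in these data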;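 note: plate controls were negative control wells for no effect and 2.5 mM tranylcypromine positive control for full effect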
Active calls of the source: *; nt = not tested or not shown.

SMILES	CYP2C9 inh	CYP2C9 activ	Measles CPE	CYP2C19 act	CYP2C19 inh
CCCS(=O)(=O)N1CCCC(C(=O)NC(C)c2ccc3c(c2)OCCO3)C1 (configuration not stated)	-5	1	16	1.1	-8
COC(=O)C1C(=O)C2=C(CC1C)NC(C)=C(C(=O)OC1CCCC1)C2c1ccc(N(C)C)cc1 (configuration not stated)	82*	0.2	8	0.5	54*
CC(C)C(NC(=O)CN1C(=O)c2ccccc2S1(=O)=O)C(C)C	-4	1	8	0.6	36
CCOC(=O)/C(=N\Nc1cccc(Cl)c1)Sc1nnc(-c2ccc(OC)cc2)n1C	nt	nt	12	nt	nt
N#Cc1ccc(-c2ccc(OCC(O)Cn3nnc4ccccc43)cc2)cc1 (configuration not stated)	nt	nt	17	nt	nt
CC1=C(C(=O)OCC(C)C)C(c2ccsc2)C2=C(CCCC2=O)N1 (configuration not stated)	nt	nt	1	nt	nt
O=C(Oc1cccc2c(OC(=O)N3CCOCC3)cccc12)N1CCOCC1	2	1	6	1.1	-11
Cc1cc(C)c(C(=O)Nc2ccc(S(=O)(=O)Nc3onc(C)c3C)cc2)c(C)c1	10	0.9	5	1	1
CN(C)C=Nc1c(C(=O)c2ccccc2)sc2nccc(N(C)C)c12	nt	nt	2	nt	nt
CC(Oc1ccc(Cl)cc1Cl)C(=O)NCc1ccncc1 (configuration not stated)	98*	0	5	0	100*
Cc1ccccc1C(=O)Nc1nnc(-c2ccc(F)cc2)o1	13	0.9	14	1	-3
O=C(CNC(=O)C1CCCCC1)Nc1ccccc1Cl	nt	nt	18	nt	nt
O=P(Cc1ccccc1)(c1ccccc1)c1ccccc1	nt	nt	7	nt	nt
COc1ccccc1C(=O)N1CCCC1(C#N)c1ccccc1 (configuration not stated)	90*	0.1	29	0.9	14
CCOC(=O)c1c(-c2ccc(F)cc2)cn2ccccc12	5	1	26	0.8	21
CCOC(=O)C(C)Sc1nc(-c2cccs2)ccc1C#N (configuration not stated)	96*	0	5	0.1	91*
COC(=O)c1ccc(NC(CC(C)C)C(=O)OC)c([N+](=O)[O-])c1 (configuration not stated)	nt	nt	5	nt	nt
Clc1cccc(-c2cc3nc4c(c(NCc5ccco5)n3n2)CCCC4)c1	41	0.6	5	0.9	14
Nc1ccc(-c2nc3ccc(C(=O)O)cc3s2)cc1	nt	nt	16	nt	nt
COc1cccc(NS(=O)(=O)c2ccc3[nH]cc(C(=O)N(C)Cc4ccco4)c(=O)c3c2)c1	71*	0.3	4	0.5	48
COc1cc(NC(=S)NCc2ccco2)cc(OC)c1OC	nt	nt	7	nt	nt
CCc1ccc(N(CC(=O)Nc2ccc(OC)cc2OC)S(C)(=O)=O)cc1	97*	0	14	0.1	88*
COc1cc2c(cc1NC(=O)COc1ccc3ccccc3c1)oc1ccccc12	7	0.9	10	1.1	-7
CN(C)C(=O)N1CCCC(C(=O)NCc2ccccc2)C1 (configuration not stated)	0	1	3	0.4	57*
CSc1nc2nc(-c3ccccc3)cc(C(F)(F)F)n2n1	31	0.7	3	0.9	15
SMILES	CYP2C9 inh	CYP2C9 activ	Measles CPE	CYP2C19 act	CYP2C19 inh
COc1ccc(Cc2nc3ccc(S(=O)(=O)N4CCOCC4)cc3[nH]2)cc1	19	0.8	3	0.8	23
CCCCCC(=O)NC(NC(=S)Nc1ccc(S(N)(=O)=O)cc1)C(Cl)(Cl)Cl (configuration not stated)	93*	0.1	6	0.4	60*
CCOC(=O)Cn1c(S(=O)(=O)Cc2ccc(Cl)cc2)nc(-c2ccccc2)c1-c1ccccc1	50*	0.5	6	0.5	48
O=C(NN1CCOCC1)c1cc(-c2cccc(Cl)c2)nc2ccccc12	7	0.9	43*	0.9	13
O=C(N/N=C\c1ccc(-c2ccccc2[N+](=O)[O-])o1)C1COc2cc3ccccc3cc2O1 (configuration not stated)	53*	0.5	6	0.6	41
Nc1nc(CSc2nc3ccccc3[nH]2)nc(N2CCOCC2)n1	28	0.7	nt	1	-3
CCC(C)(C)n1nnnc1C(c1ccc2ncccc2c1)N1CCN(c2nc3ccccc3s2)CC1 (configuration not stated)	88*	0.1	12	0.9	7
Cc1ccc2nc3ccc(N4CCN(C)CC4)nn3c(=O)c2c1	2	1	9	0.8	21
Cc1ccc(C)c2[nH]c(=O)c(CCNS(=O)(=O)c3ccccc3)cc12	61*	0.4	11	0.2	76*
CC(C)(C)C1CCc2c(C(=O)NNC(=O)/C=C/C(=O)O)csc2C1 (configuration not stated)	nt	nt	12	nt	nt
O=C(c1cc(-c2ccccc2)nc2ccccc12)N1N=C(C(F)F)CC1(O)C(F)F (configuration not stated)	100*	0	14	0.2	82*
O=C(CSc1nncs1)Nc1cc(-c2ccccc2)nn1-c1ccccc1	nt	nt	31	nt	nt
Cc1ccccc1NC(=O)CSc1nnc(-c2ccco2)c(-c2ccco2)n1	77*	0.2	12	0.5	50
C=CCc1c(C)nn(CC(=O)O)c1-c1ccccc1	0	1	4	1	-5
CCOC(=O)CCCCC(=O)c1[nH]c(=O)[nH]c1CN1CCOCC1	-14	1.1	11	1.1	-11
COc1ccc(OC)c(/C=N/N(C)c2ccccc2)c1	56*	0.4	17	0.3	67*
CCc1noc(C)c1C(=O)Nc1sc(C(=O)N(C)C)c(C)c1C(=O)OC	60*	0.4	4	0.5	46
COc1ccc(C2NC(=O)NC(c3ccccc3)=C2c2nc3ccccc3s2)cc1 (configuration not stated)	36	0.6	28*	0.7	26
COCC(=O)NCc1ccc2c(c1)OCO2	-7	1.1	5	1.1	-12
Cc1ccc(C(=O)ONc2ccc(N=O)cc2)cc1	93*	0.1	9	1	-4
Cc1nn(Cc2ccccc2Cl)c2sc(C(=O)NCCCn3ccnc3)cc12	100*	0	7	0.1	90*
CCCn1c(N)c(N2CCCCC2)c(=O)n(CC(=O)Nc2ccc(OC(F)(F)F)cc2)c1=O	3	1	6	1.2	-16
c1ccc(OCCCc2nc(-c3ccccn3)no2)cc1	33	0.7	16	0.2	80*
Cc1ccc(OCc2nc(-c3ccccn3)no2)cc1	32	0.7	24	0.6	41
CCN(CC)C(=O)CSc1nc2ccc(NC(=O)CSc3nnc(COc4ccccc4C)n3C)cc2s1	46	0.5	2	0.5	48
SMILES	CYP2C9 inh	CYP2C9 activ	Measles CPE	CYP2C19 act	CYP2C19 inh
Cc1cc(C)nc(N2CCCC(C(=O)Nc3nc4ccc(S(C)(=O)=O)cc4s3)C2)n1 (configuration not stated)	83*	0.2	11	0.1	87*
Cc1cccc(NC(=O)c2ccccc2NC(=O)C2CCCCC2)c1C	nt	nt	8	nt	nt
Cc1cc(/C=C2/C(=O)NN(c3ccccc3)C2=O)c(C)n1-c1ccc(O)cc1	nt	nt	20	nt	nt
O=C(NCN1CCc2ccccc2C1)c1cnccn1	-20	1.2	7	1	-2
CCOc1ncccc1C(=O)OCC(=O)Nc1ccc(S(=O)(=O)N2CCOCC2)cc1	nt	nt	7	nt	nt
COc1ccc[nH]c1=O	33	0.7	5	0.2	81*
